VACV Venus inh: qHTS for Stage-Specific Inhibitors of Vaccinia Orthopoxvirus: Venus Reporter Primary qHTS | Vaccinia virus Venus reporter expression, fluorescence | Potency, µM (doses to about 36.5 µM), for the others: at the highest dose activity change, negative = inhibition, actives largely listed as inhibitors | 0.46% of 330,000 active | AID 720580, 2013; calls by dose curve; tested in A549 cells; further: potency means the concentration at half of the fitted maximal effect; nearly all actives have a fitted effect of over 30% in size
HCV inhibitor: qHTS Assay for Inhibitors of Hepatitis C Virus (HCV); Huh7.5.1 HCVcc-Cre infection, luciferase reporter, 44 h; Potency, µM (titrated, usually from 41.8 µM), inactives show at the highest dose activity change, negative = inhibition, most hits filed as inhibitors; 3.4% of 340,000 active; AID 651820, 2012; active means well fitted inhibition curve with a large enough effect; inconclusive means small, poorly fitted or top-dose-only effect, or another doubt; inactive means no such curve, though single readings can be large or run the other way; further: potency means the concentration at half of the fitted maximal effect
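Infectious HCVcc-Cre (~0.5 moi) was added to cells just after compound, with cells seeded 4 h earlier at 1,000 per well. Luciferase activity after 44 h culture reported infection; substrate was incubated 15 min at room temperature before reading.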
HCMV inh: qHTS Assay for inhibitors of the human cytomegalovirus (HCMV). 4.5% of 410,000 active. activity change, negative = inhibition, % at 57.5 µM. HFF cells, HCMV-luciferase reporter, 72 h; hits give low values. AID 1259415, 2018; in the data active means activity change below about -60%; inconclusive means no clear call, values can overlap the other calls; inactive means above about -39%
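After 16 h attachment at 37C, HFF cells received test compound and HCMV-luciferase (1 PFU/cell); reporter luminescence read 72 h later, data normalized against buffer-only and known inhibitor Salinomycin.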
VACV mCherry inh: qHTS for Stage-Specific Inhibitors of Vaccinia Orthopoxvirus: mCherry Reporter Primary qHTS; Vaccinia virus mCherry reporter infection, fluorescence; Potency, µM (doses to about 36.5 µM), for the others: at the highest dose activity change, negative = inhibition, most hits filed as inhibitors; 0.63% of 310,000 active; calls by dose curve; tested in A549 cells; further: potency means the concentration at half of the fitted maximal effect; nearly all actives have a fitted effect of over 35% in size
FMDV inh: High Throughput Screening for Foot and Mouth Disease Virus Antivirals. Potency, µM (series often up to 57.9 µM), for the others: at the highest dose activity change, negative = inhibition, hits mostly inhibitors. 1.2% of 410,000 active. FMDV antiviral cell-based qHTS; calls by dose curve; tested in HEK293T cells; further: read-out not given here; potency means the concentration at half of the fitted maximal effect; nearly all actives have a fitted effect of over 45% in size
* hit, by the source's call; i = inactive; ? = inconclusive; · = no result shown; ! = not confirmed by another sample; [ ] = remark or other dose. Most compounds without a hit are left out; they make up all but 7.3% or so of the library. On the % scale 0 is the no-effect control and ±100 the full control effect.

SMILES	VACV Venus inh	HCV inhibitor	HCMV inh	VACV mCherry inh	FMDV inh
CCOC(=O)c1sc(NC(=O)CSc2nnc(-c3ccco3)n2CC)c(C(=O)OCC)c1C	0%	10µM*!	49	i	·
CCOc1ccccc1Nc1nc(-c2cccc(Cl)c2)c2c(n1)-c1ccccc1OC2	-8%	·	2	i	-19%
Cc1ccc(NC(=O)Cn2c(=O)n(CC3CCCO3)c(=O)c3ccccc32)cc1 (stereo unspecified)	-5%	·	-4	-8%	14%
COc1ccc(-c2nnc(SCC(=O)Nc3ccc(C)cc3)n2C)cc1	-16%	-14%	-2	-5%	·
CCSc1nnc(NC(=O)C2CCN(C(=O)c3ccco3)CC2)s1	-14%	·	·	-3%	·
Cc1ccc(-n2ncc(C(=O)Nc3cc(Cl)ccc3Cl)c2C2CCNCC2)cc1	-21%	13µM*	-87*	-5%	0%
CSc1ccc(CCNC(=O)C(C)n2nc(C)c3c(C)n(-c4ccccc4)nc3c2=O)cc1 (stereo unspecified)	-13%	·	-33	-24%	?
CCC(=O)N1c2ccc(S(=O)(=O)N3CCCCCC3)cc2CC1C (stereo unspecified)	4%	·	28	2%	21%
FC(F)(F)c1cc(-c2cccs2)nc(-n2cc(Cl)cn2)n1	·	10µM*	-3	·	?
O=C(COc1ccc(C(=O)c2ccccc2)cc1)Nc1cccnc1	2%	6.3µM*	-38	-13%	?
COCCNC(=O)CN1CCC(NC(=O)Nc2ccc(C(F)(F)F)cc2)CC1	·	11µM*!	48	·	7%
Cc1cccc(Cn2c(CN3CCC(C(=O)NCCc4ccccc4)CC3)cc3ccccc32)c1	-20%	·	14	-26%	-15%
Cc1cccc(OCCC(=O)Nc2ccc(C)c(S(=O)(=O)N3CCOCC3)c2)c1	·	13µM*	5	·	?
CCOc1ccccc1NC(=O)C1CCCN(c2c(CC)c(C)nc3ncnn23)C1 (stereo unspecified)	-13%	13µM*	?	-9%	?
COc1ccc(CNC(=O)C(=O)NCC(c2cccnc2)N2CCN(c3ccccc3F)CC2)cc1 (stereo unspecified)	?	·	-70*	?	-7%
CCOc1cc(CNc2ccc(O)cc2)cc(Br)c1OCc1ccccc1	?	·	-104*	?	?
CC(C)CNc1ncnc2c1ncn2[C@H]1CN(Cc2ccncc2)C[C@@H](CO)O1	5%	·	-35	26%	-13%
O=C(CSc1nc(-c2ccccc2)c(-c2ccccc2)[nH]1)Nc1ccc2c(c1)OCO2	-27%	?	-68*	-27%	-18%
COc1cccc(-c2cn3c(n2)sc2cc(C(=O)NCc4ccccc4F)ccc23)c1	-13%	·	·	-9%	23%
c1ccc(-c2nc3ccccc3nc2-c2nc3ccccc3[nH]2)cc1	·	·	5	·	·
COc1ccc(-c2nnc(SCC(=O)Nc3cc(OC)ccc3OC)nc2-c2ccc(OC)cc2)cc1	-15%	·	18	-10%	-12%
Cc1oc(-c2ccc(C(=O)NCCN(C)C)cc2)nc1CS(=O)(=O)c1ccccc1	-10%	·	-70*	-2%	-16%
CCOc1ccc(-n2nc(CO)c(C(=O)NCc3cccc(OC)c3)n2)cc1	-9%	·	70	-2%	22%
COC(=O)[C@]1(C)CC[C@@]2(C)CC[C@@]3(C)C4=CC=C5C(=CC(=O)C(O)=C5C)[C@@]4(C)CC[C@@]3(C)C2C1 (stereo partly specified)	-27%	·	·	-17%	10µM*
Cn1cc([C@]2(O)C(=O)Nc3ccc(OC(F)(F)F)cc32)c2ccccc21	-29%	·	110	?	-16%
SMILES	VACV Venus inh	HCV inhibitor	HCMV inh	VACV mCherry inh	FMDV inh
O=C(c1ncn[nH]1)N1CCN(c2nc(-c3ccccc3)cs2)CC1	-12%	-22%	-24	i	12%
Cc1ccc2c(Sc3ccc(Cl)cc3)c(C(=O)N3CCC(C)CC3)[nH]c2c1	-9%	·	21	-8%	79%
COc1ccc(/C=C2\CC/C(=C\c3ccc(OC)c(OC)c3)C2=O)cc1OC	-9%	?	?	i	?
CC(C)(C)OC(=O)NCCCCCNC(=O)c1[nH]cnc1C(=O)Nc1ccc(Cl)cc1	?	35µM*	-39	11µM*	32µM*
CN1C(=O)C(n2ccc3ccccc32)c2cc(Cl)ccc21 (stereo unspecified)	·	·	-6	·	·
COc1ccccc1NC(=O)Cn1c(C)cc(C)c(C#N)c1=O	-3%	·	13	12%	-26%
COc1ccc2c(c1)C(=NN)c1cc(OC)ccc1-2	-19%	?	-87*	-16%	0%

Screening data from PubChem.
